Assay outcomes (PubChem)
BoNT-F LC inh: BoNT/F light chain protease inhibitors, primary screen, biochemical, flow cytometry, MLPCN library. Botulinum neurotoxin type F light chain protease (Clostridium botulinum). Multiplex microsphere protease cleavage assay. inhibition, % at 10 µM. hit rate 0.22% among 360,000; in the data active means inhibition above about 35%, passing the limit was not always enough; inconclusive means no clear call, values can overlap the other calls; further: plate controls were buffer without enzyme for full effect and enzyme alone for no effect
Autofluor counter: counter-screen for toxin protease inhibitors: compound fluorescence; compound autofluorescence counterscreen, microsphere flow cytometry; active compounds read high; fluorescence intensity (test concentration not listed); hit rate 3.1% among 360,000; in the data active means fluorescence intensity above about 16000; inconclusive means no clear call, values can overlap the other calls
BoNT A protease: BoNT/A light chain protease inhibitors, primary screen, biochemical, flow cytometry, MLPCN library; AID 588499, 2011; inhibition, % at 10 µM; hit rate 0.17% among 360,000; multiplex microsphere protease substrate cleavage; further: plate controls were buffer without enzyme for full effect and enzyme alone for no effect
MazF activator: activators of E. coli MazEF toxin-antitoxin RNase, primary screen, biochemical, fluorescence, uHTS. Endoribonuclease toxin MazF (Escherichia coli (strain K12)), P0AE70. FAM/BHQ RNA-DNA oligo cleavage fluorescence, 5 h. activation, % at 20 µM. hit rate 0.32% among 350,000; in the data active means activation above about 50%
Anthrax LF inh2: Bacillus anthracis LF protease inhibitors, primary screen, biochemical, multiplex microsphere, MLPCN library; multiplex microsphere protease cleavage assay; inhibition, % at 10 µM; hit rate 0.12% among 360,000; further: plate controls were buffer without enzyme for full effect and enzyme alone for no effect
* = called active by the depositor; ? = inconclusive; · = not tested or not shown. Most compounds without a hit are left out; they make up all but 3.6% or so of the library. Unless noted, no stated cut-off is given here; in the data, active means inhibition above about 30%; inconclusive means no clear call, values can overlap the other calls; inactive means below that.

SMILES	BoNT-F LC inh	Autofluor counter	BoNT A protease	MazF activator	Anthrax LF inh2
Cc1cc(C)c2[nH]c(=O)c(C(c3nnnn3CC3CCCO3)N3CCC(C)CC3)cc2c1 (centres undefined)	-3	26168*	?	-15	-1
CCN1C(=O)C(CC(=O)NCc2ccc(Cl)cc2)N(CC)C1=O (centres undefined)	-1	20390*	-1	10	0
O=C(NNc1ncc(C(F)(F)F)cc1Cl)c1ccc(Cl)c(Cl)c1	·	·	·	10	·
Cc1ccc(NC(=O)c2ccc(S(=O)(=O)N3CCC(C)CC3)cc2)cc1	-4	20894*	-3	4	0
O=C(NC1CCCCC1c1ccccc1)c1ccccc1 (centres undefined)	-2	3275	0	1	-1
Cc1ccc(CNC(=O)C2CCC(=O)N2CCc2ccccc2)cc1 (centres undefined)	1	20485*	0	-3	-8
O=C(Nc1ccccc1N1CCCCC1)c1ccc(N2C(=O)c3ccccc3C2=O)cc1	-1	16910*	0	-4	-2
CCCn1nnnc1-c1ccc(Cl)cc1	-4	19416*	0	2	-1
Cc1oc(=O)c(NC(=O)c2cccc(Cl)c2)cc1C(=O)c1ccccc1	1	21979*	?	-1	0
O=C(NC1(C(F)(F)F)N=C2SCCN2C1=O)c1ccccc1 (centres undefined)	-3	24460*	-2	9	-4
CCN(CC)S(=O)(=O)c1cc(NC(=O)Cc2ccsc2)ccc1C	34	4209	-1	3	6
CC(OC(=O)C1CCCO1)C(=O)NC1CCCC1 (centres undefined)	-2	19071*	1	-6	0
COc1ccccc1-c1cc(C(=O)Nc2c(C)n(C)n(-c3ccccc3)c2=O)no1	0	16484*	?	3	-3
COc1ccc(NC(=O)C[C@H]2C(=O)N(c3ccc(OC)cc3)C[C@@H]2CSC)cc1	-1	3766	0	2	1
CCCCOC(=O)c1ccc(NC(=O)c2ccoc2C)cc1	1	20473*	0	-5	-4
O=C(O)C1CCN(S(=O)(=O)Cc2ccccc2)CC1	-13	3767	-2	2	-3
COc1ccccc1CNC(=O)C(=O)c1cn(CC(=O)N2CCOCC2)c2ccccc12	3	5683	0	-5	7
CCOC(=O)c1ccc(NC(=O)CSCCC(=O)O)cc1	0	4347	0	5	-6
COc1ccc(C(=O)NC2(C(F)(F)F)N=C3SCCN3C2=O)cc1 (centres undefined)	-6	9638	1	1	-7
Cc1ccccc1Oc1cccc(C(=O)/C(C#N)=C/N(C)C)c1	1	3405	1	6	1
COc1ccc(C(=O)NNC(=O)COC(=O)c2sccc2C)cc1	0	4510	3	0	0
CCC(C)NC(=O)c1cn(-c2cccc(OC)c2)c(=O)c2ccccc12 (centres undefined)	22	3624	3	9	20
Cc1ccc(C)c(NC(=O)CCC(=O)NNC(=O)c2cccc([N+](=O)[O-])c2)c1	-4	24147*	?	-3	1
COc1ccccc1CC(=O)Nc1cc(Cl)ccc1O	6	18515*	?	0	-8
CC1(C)Cc2c(sc3nc(-c4cccs4)n(N)c(=O)c23)CO1	6	21380*	?	8	0
SMILES	BoNT-F LC inh	Autofluor counter	BoNT A protease	MazF activator	Anthrax LF inh2
Nc1ncc2[nH]c(N)nc2n1	4	4222	0	6	0
CCOc1cc(CN2CCSCC2)ccc1O	-4	16487*	-2	4	-3
O=C(c1cccc(S(=O)(=O)Nc2ccc(F)cc2)c1)N1CCCC1	·	·	·	-19	·
CNC(=O)CSc1nc2nn(-c3ccccc3)c(=O)c-2c2n1CCCCC2	-2	21375*	-3	-13	-1
COc1cccc(N2CC(C(=O)Oc3ccc4ccccc4c3)CC2=O)c1 (centres undefined)	-10	10482	-1	2	-21
Cc1cc(C)n(C(N)=NC(=O)c2ccccc2)n1	-5	3953	0	7	0
CCOc1c(OC)ccc2c3c(c(=O)oc12)CCCC3	3	22747*	1	0	-3
